Hits are enriched below; roughly 4.5% of the tested compounds scored in any of these assays.
hgDAF-12 ag – H. glycines DAF-12 receptor agonists, primary screen, cell-based, luminescence, HEK293, GAL4 fusion, UAS-luciferase; HEK293 GAL4-hgDAF12 UAS-luciferase reporter, agonist luminescence; normalized to butyrate control; AID 687014, 2013; activation, % at 6.8 µM; 370,000 compounds, 1.8% hits;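 active = activation above a cutoff set at the mean of all screened compounds plus 3 SD, cut at about 10% in these data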;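 also: 0% = DMSO wells and 100% = sodium butyrate wells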
hcDAF12 agonist – H. contortus DAF-12 nuclear receptor activators, primary screen, cell-based, luminescence, HEK293, lit1-tk-luc reporter; HEK293 hcDAF-12 lit1-tk-luc reporter; 0% DMSO, 100% Δ7-dafachronic acid; activation, % at 6.8 µM; 370,000 compounds, 1.4% hits; AID 652067, 2013;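 active = activation above the mean of all tested compounds plus 3 SD, cut at about 5.5% in these data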;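 also: 100% = response to 3 µM Δ7-dafachronic acid high control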
ssDAF-12 act – S. stercoralis DAF-12 nuclear receptor activators, primary screen, cell-based, luminescence, HEK293, GRIP1 co-expression, lit1-tk-luc; Nuclear hormone receptor DAF-12 (Strongyloides stercoralis); HEK293 ssDAF-12/GRIP1 lit1-tk-luc reporter; % of 3 µM dafachronic acid response; activation, % at 6.8 µM; 370,000 compounds, 1% hits; AID 652126, 2013;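 active = activation above the mean over all tested compounds plus 3 SD, cut at about 0.9% in these data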;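 also: 0% = DMSO-only wells and 100% = 3 µM delta7-dafachronic acid wells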
GAA850 FXN act – FXN promoter activators, primary screen, cell-based, luciferase luminescence, HEK293 lucGAA850. HEK293 lucGAA850 FXN promoter luciferase reporter, 24 h; percent of 10 µM SAHA response. activation, % at 6 µM. 360,000 compounds, 0.56% hits. AID 540364, 2011;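 active = activation above the average of all compounds screened plus 3 SD, cutoff fixed separately per campaign, cut at about 7.5% in these data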;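 also: 0% = DMSO wells and 100% = 10 µM SAHA wells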
DAX1 inh-1 – DAX1 (NR0B1) inhibitors on StAR promoter, primary screen, cell-based, luminescence, SF-1 (NR5A1), full-length DAX-1; AID 652010, 2013; 370,000 compounds, 1.1% hits; HEK293T StAR-luciferase reporter, SF-1/DAX-1 repression relief; inhibition, % at 6.8 µM;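 active = inhibition above the mean over all tested compounds plus 3 SD, cut at about 3.6% in these data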;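 also: 0% = DAX-1 cells with DMSO and 100% = cells lacking DAX-1 with DMSO; higher inhibition means more luminescence from relief of DAX-1 repression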
DAX1 inh-2 – DAX1 (NR0B1) inhibitors, primary screen, cell-based, HEK293, Gal4-DAX1, luciferase luminescence; Nuclear receptor subfamily 0 group B member 1 (Homo sapiens), P51843; HEK293 Gal4-DAX1 luciferase reporter; inhibition, % at 6.75 µM; 340,000 compounds, 0.99% hits; AID 504766, 2011;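 active = inhibition above the mean over all tested compounds plus 3 SD, cut at about 4.2% in these data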;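 also: 0% = DAX1-transfected cells with DMSO and 100% = empty-vector control cells with DMSO; inhibition shows as a rise in luminescence from relieved DAX1 repression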
LXRb hcDAF ctr – LXR agonists, Gal4 luciferase reporter, confirmation, counter-screen for hcDAF-12 agonist project, cell-based, luminescence, HEK293, H. contortus campaign; HEK293 Gal4-LXR tk-luc reporter, 24 h; normalized: DMSO 0%, positive control 100%; activation, % at 6.8 µM; shares compounds with hcDAF12 agonist; 3,400 tested, under 10 active;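 active = mean percent activation of the reporter above a cutoff set as the average over tested compounds plus their standard deviation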
Target sequence (P55055 whole entry, looked up, the tested form may be a part): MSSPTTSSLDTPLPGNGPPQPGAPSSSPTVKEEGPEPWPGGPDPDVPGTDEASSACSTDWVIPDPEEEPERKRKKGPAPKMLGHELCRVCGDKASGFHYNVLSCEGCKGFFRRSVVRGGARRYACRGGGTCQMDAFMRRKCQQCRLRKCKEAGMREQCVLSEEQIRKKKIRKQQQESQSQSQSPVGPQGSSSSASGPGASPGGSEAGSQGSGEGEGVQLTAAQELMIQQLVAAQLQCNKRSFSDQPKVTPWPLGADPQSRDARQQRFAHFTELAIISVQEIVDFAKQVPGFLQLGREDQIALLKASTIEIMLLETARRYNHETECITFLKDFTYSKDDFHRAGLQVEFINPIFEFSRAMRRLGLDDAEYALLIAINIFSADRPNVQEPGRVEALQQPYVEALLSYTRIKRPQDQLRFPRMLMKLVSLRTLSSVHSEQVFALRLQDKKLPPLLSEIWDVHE
hcDAF12 ag – H. contortus DAF-12 receptor agonists, confirmation, cell-based, luminescence, HEK293, lit1-tk-luc, triplicate | HEK293 hcDAF-12 lit1-tk-luc reporter; % of Δ7-dafachronic acid response | activation, % at 6.8 µM | 3,400 compounds, 61% hits | AID 743032, 2013 | shares compounds with hcDAF12 agonist;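 active = mean activation across triplicate tests above the threshold derived from the earlier primary screen, cut at about 5.5% in these data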;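 also: 0% = DMSO only wells and 100% = 3 µM Δ7-dafachronic acid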
* marks the source's active call; other numbers are inactive results; nt = no result shown.

SMILES | hgDAF-12 ag | hcDAF12 agonist | ssDAF-12 act | GAA850 FXN act | DAX1 inh-1 | DAX1 inh-2 | LXRb hcDAF ctr | hcDAF12 ag
Cc1nc(N2CCCCC2C)c2nnn(Cc3ccccc3)c2n1 (configuration not stated) | -2 | -1 | -1 | nt | 0 | nt | nt | nt
CC(C)N1Cc2nnn(Cc3ccccc3)c2-c2ccccc2S1(=O)=O | 0 | -3 | -1 | nt | 0 | nt | nt | nt
COCCCNC(=O)[C@@H](Cc1ccccc1)NC(=O)[C@H]1O[C@@H](n2ccc(=O)[nH]c2=O)[C@H](O)[C@@H]1O | -2 | 1 | -2 | nt | 1 | nt | nt | nt
Nc1cc(N)cc(-c2nc3ccccc3[nH]2)c1 | 2 | 8.9* | 0 | 1 | 1 | 0 | 0 | 4
O=C(NCCc1ccccc1)C1CCC(=O)N(CCCN2CCCC2=O)C1 (configuration not stated) | 1 | 7.8* | 1.9* | 0 | 0 | 1 | 0 | 1
COc1ccc(OCc2cc(C(=O)N3CCC(OC)CC3)no2)c2ccccc12 | 9 | 7.8* | 1 | 1 | 3.8* | 3 | 0 | 6.4*
N#C/C(=C\Nc1ccc2cn[nH]c2c1)c1nc(-c2ccc(Cl)cc2)cs1 | 2 | 7.3* | 0 | 4 | 0 | 2 | -1 | 3
Oc1[nH]c2ccc(Br)cc2c1N=Nc1ccc(F)cc1 | 3 | 5 | 0 | 1 | 0 | 1 | nt | nt
C[C@H]1[C@@H](N(C)Cc2cccs2)CC[C@@]23CCCN2C(=O)CCC[C@@H]13 | 7 | 0 | -1 | nt | nt | nt | nt | nt
COc1ccc(S[C@]2(C(=O)N3CCOCC3)CC(=O)N(c3ccsc3)[C@@H]2c2ccc(OC)cc2)cc1 | 0 | -1 | -1 | nt | -1 | nt | nt | nt
Oc1c(N=Nc2ccc(F)cc2)ccc2ccccc12 | 10 | 7.4* | 0 | 3 | 1 | 3 | 2 | 12*
CCCC(=O)Nc1c2c(nn1-c1cccc(C)c1C)CS(=O)(=O)C2 | 3 | 8.1* | 0 | -1 | 1 | -1 | 0 | 5
COc1ccnc(Oc2ccc(C)cc2)c1C#N | 3 | 0 | -1 | 3 | 0 | -1 | nt | nt
Cc1oc(-c2ccccc2)nc1C(=O)Nc1nccs1 | 6 | 8.7* | 1 | 3 | 2 | 2 | 1 | 8.5*
Cc1cccc(NC(=O)CSc2nnc(SCc3ccc(Cl)cc3)s2)c1 | -4 | -1 | -2 | nt | 0 | nt | nt | nt
Nc1ccccc1-n1cccc1 | 7 | 15* | 1.6* | 5 | 0 | nt | 0 | 5
COc1cccc(NC(=O)NCc2ccccn2)c1 | 4 | -2 | 0 | 2 | 2 | 0 | nt | nt
O=C(CC1C(=O)NCCN1Cc1ccccc1)NCCCOc1cccnc1 (configuration not stated) | 1 | 14* | -1 | 2 | 1 | 1 | 0 | 0
C[C@@H]1CCCN1c1cccc2c1S(=O)(=O)N1CC[C@@H](C1)O2 | 0 | -2 | -1 | nt | -1 | nt | nt | nt
O=C(c1ccc(F)cc1Cl)N1CCCC(c2nc(-c3cccs3)no2)C1 (configuration not stated) | 1 | -2 | -1 | nt | 0 | nt | nt | nt
COC(=O)[C@]12C[C@H](CC(=O)NCCCCc3ccccc3)C(=O)N(Cc3ccco3)C1=C[C@H](C1CCCC1)O[C@@H]2C | -2 | -4 | -1 | nt | 0 | nt | nt | nt
Cc1ccc(SC2=C(Sc3ccc(C)cc3)C(=O)c3ccccc3C2=O)cc1 | 6 | 9.7* | 1 | 6 | 2 | 3 | 0 | 2
C=CCN1[C@@H](CC(C)C)COc2cccc(F)c2S1(=O)=O | 1 | -2 | -2 | nt | 0 | nt | nt | nt
CCOC(=O)[C@@]12CCC3=C1N(CCC3)C(=O)[C@H](CC(=O)N1CCOCC1)C2 | -3 | -1 | -1 | nt | -1 | nt | nt | nt
COc1ccccc1-c1nnc(SCc2nc3ccccc3s2)n1C | 1 | 8.6* | 1 | 2 | 0 | 2 | 0 | 3
SMILES | hgDAF-12 ag | hcDAF12 agonist | ssDAF-12 act | GAA850 FXN act | DAX1 inh-1 | DAX1 inh-2 | LXRb hcDAF ctr | hcDAF12 ag
O=C(O)COc1ccc(/C=N/NC(=O)c2ccccc2Br)cc1 | nt | nt | nt | 0 | nt | 0 | nt | nt
O=c1[nH]c(/C=C/c2ccc(Br)cc2)nc2ccccc12 | 6 | 1 | -1 | 4 | 1 | 3 | nt | nt
Nn1cnc2scc(-c3ccc(Cl)cc3)c2c1=O | 9 | 6.9* | 1.7* | 0 | 0 | 1 | 0 | 1
C/C(=N\OCc1cccc(C(=O)O)c1)c1ccc(Cl)cc1 | 13* | 8.8* | 1 | 4 | 3 | nt | 1 | 5
CCOC(=O)[C@]12CCCCC/C=C\1N(CCc1ccc(Cl)cc1)C(=O)[C@H]2CC(=O)NCc1cccc2ccccc12 | 1 | -1 | -1 | nt | -1 | nt | nt | nt
Cc1ccc(-n2c(SCC(=O)NN=Cc3ccc(-c4ccccc4)cc3)nnc2-c2ccccc2)cc1 | -2 | 1 | -1 | nt | -1 | nt | nt | nt
CC(=O)N1CCN(C(=S)Nc2ccc(SC(F)F)cc2)CC1 | 1 | -2 | 0 | 0 | 0 | 0 | nt | nt
Cc1cccc(NC(=S)N/N=C/c2cccc(O)c2)c1C | 2 | -2 | -2 | -4 | -2 | -3 | nt | nt
COc1ccc(N=Cc2ccccc2O)cc1 | 2 | 3 | 0 | -1 | 0 | 1 | nt | nt
O=C(/C=C/c1ccco1)Nc1cccc2cccnc12 | 10 | 6.8* | 1 | 6 | 1 | 0 | 0 | 7.0*
